BCR signal inh – qHTS Assay to Find Inhibitors of Chronic Active B-Cell Receptor Signaling; ABC-DLBCL IkBa-CBG/CBR reporter, luminescence ratio, 4 h; Potency, µM (titrated, usually from 46.1 µM), for inactives: at the top dose activity change, negative = inhibition, usual class: inhibitors; 340,000 tested, 0.05% active; active = well fitted inhibition curve with a large enough effect in the signal ratio, with a control signal flat, not every such curve was filed as active; inconclusive = small, poorly fitted or top-dose-only effect, or effect the other way, or a change in a side signal; the % refers to the signal ratio;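 note: potency is the fitted concentration of half-maximal effect; plate controls were basal doxycycline-induced cells for no effect and cells given 10 µM MG132 for full effect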
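Doxycycline induced both beetle luciferases in TMD8 lymphoma cells; IKK-driven degradation limits the IkappaBalpha-fused green signal, while red luminescence normalises for cell number and nonspecific effects. Compounds tested up to 46 uM, 4 hrs.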
DT40 TDP1 CPT – qHTS for Inhibitors of human tyrosyl-DNA phosphodiesterase 1 (TDP1): qHTS in cells in presence of CPT; AID 686979, 2013; 420,000 tested, 12% active; chicken DT40 Tdp1-/-;hTDP1 cells + 20 nM CPT, ATP luminescence, 48 h; Potency, µM (series often up to 46.2 µM), inactives show at the top dose activity change, negative = growth inhibition, actives largely listed as inhibitors; note: potency is the fitted concentration of half-maximal effect; % is set by controls: 0 for no effect and ±100 for the full control effect; nearly all actives have a fitted effect of over 55% in size
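Cell growth measured by CellTiter-Glo luminescence after a minimum 48 h, 37 C compound exposure with 20 nM CPT in Tdp1-knockout DT40 cells stably expressing hTDP1, seeded 400/well; qHTS titration format.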
IL1B secr inh – qHTS for Inhibitors of Inflammasome Signaling: IL-1-beta AlphaLISA Primary Screen | THP-1 LPS/ATP IL-1B secretion, AlphaLISA, 16 h; stronger effect = lower value | activity change, % at 57.5 µM | 360,000 tested, 4.7% active; in the data active = activity change below about -50%; inconclusive = mostly about -30% to -49%; note: % is set by controls: 0 for no effect and ±100 for the full control effect
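Secreted IL-1B measured by AlphaLISA bead assay after 16 h compound exposure of THP-1 cells; compounds (final up to 57.5 uM) added 1 h before LPS (250 ng/mL) and ATP (1.25 mM) stimulation; lower signal means less secretion.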
MCF10A rereplic – A quantitative high throughput screen for small molecules that induce DNA re-replication in MCF 10a normal breast cells; AID 624296, 2012; Potency, µM (series often up to 46.1 µM), without a hit: at the top dose activity, positive = re-replication, hits mostly activators; MCF 10A DNA re-replication, Hoechst nuclear intensity, 48 h; 350,000 tested, 2.9% active; note: potency is the fitted concentration of half-maximal effect; % of control where 0% means no effect; nearly all actives have a fitted effect of over 50% in size
TDP1 cell noCPT – qHTS for Inhibitors of human tyrosyl-DNA phosphodiesterase 1 (TDP1): qHTS in cells in absence of CPT; DT40 Tdp1-/- hTDP1 cells, no CPT, ATP luminescence, 48 h; Potency, µM (doses to about 46.2 µM), without a hit: at the highest dose activity change, negative = growth inhibition, hits mostly inhibitors; 420,000 tested, 15% active; AID 686978, 2013; note: potency is the fitted concentration of half-maximal effect; % is set by controls: 0 for no effect and ±100 for the full control effect; nearly all actives have a fitted effect of over 55% in size
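Camptothecin absent (DMSO only). Human TDP1-complemented DT40 knockout cells, 400 cells/well, 37 °C for minimum 48 hr; ATP measured via CellTiter-Glo, 30 min dark incubation, luminescence.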
SW480 rereplic – A quantitative high throughput screen for small molecules that induce DNA re-replication in SW480 colon adenocarcinoma cells; Potency, µM (doses to about 46.1 µM), for the others: at the top dose re-replication activation, actives largely listed as activators; 340,000 tested, 1.8% active; SW480 DNA re-replication, Hoechst DNA content imaging, 48 h; AID 624297, 2012; note: potency is the fitted concentration of half-maximal effect; % of control where 0% means no effect; nearly all actives have a fitted effect of over 55% in size
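First, 250 cells per well were seeded. Next, compound or vehicle (23 nL) was pinned in, plates sat 48 hr at 37 C. Finally Hoechst was added for 40 min before fluorescence scanning.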
Active calls of the source: *; ? = inconclusive; . = no result shown; ! = repeats disagree; [ ] = dose if it differs, or a comment. Sampled rows, rich in hits. Any-hit rate of the full collection: about 19%. Unless noted, calls come from the whole dose curve; as a rule, active = well fitted curve in the direction sought with a large enough effect; inconclusive = small, poorly fitted or top-dose-only effect, or another doubt; inactive = no such curve, though single readings can be large; an effect the other way counts as inactive or inconclusive.

SMILES	BCR signal inh	DT40 TDP1 CPT	IL1B secr inh	MCF10A rereplic	TDP1 cell noCPT	SW480 rereplic
O=c1[nH]c(=O)n(Cc2ccco2)c(O)c1C=NC1CCN(Cc2ccccc2)CC1	?	?	34	3%	-8%	8%
CCNC(=O)CCSc1nc2cc(Cl)ccc2o1	5%	-5%	35	-2%	?	?
O=C(Cc1ccc(Cl)cc1)Nc1ccc(N2CCN(C(=O)c3ccco3)CC2)c(Cl)c1	?	15µM*	-68*	?	23µM*	4%
CC(C)COC(=O)N1Cc2ccccc2-n2nncc2C1	.	-3%	32	.	-23%	.
CCOC(=O)c1ccc(NC(=O)c2sc3nc4c(cc3c2N)N2CCC4CC2)cc1	.	-25%	.	.	?	.
CCC(C)N1C(=O)/C(=C\c2cnc(N(C)C)nc2)C(=O)NC1=S (configuration not stated)	14%	?	-52*	?	?	19%
CCOc1ccc(S(=O)(=O)Nc2cccc(C(=O)N3CCN(c4ccccn4)CC3)c2)cc1	.	13µM*	21	.	16µM*	.
Oc1ccc(Cl)cc1	3%	-5%	24	9%	-4%	?
O=C(N/N=C\c1ccc(COc2ccc([N+](=O)[O-])cc2)o1)c1cccc(Cl)c1	2%	-14%	-25	18%	?	15%
O=c1c2ccccc2nc(/C=C\c2ccccc2[N+](=O)[O-])n1-c1ccccc1O	?	?	-98*	?	23µM*	?
COc1ccc(NP(=O)(Oc2ccc(Cl)cc2)Oc2ccc(Cl)cc2)cc1OC	?	18µM*	?	?	26µM*	9%
COc1ccc(C(=O)N2CCN(c3nc4c(OC)cccc4s3)CC2)cc1OC	-6%	18µM*	.	.	15µM*	.
O=C(NC1CN2CCC1CC2)c1cc(Cl)c([N+](=O)[O-])c2nc[nH]c12 (configuration not stated)	?	?	-104*	?	?	4%
O=[N+]([O-])c1cccc(NP(=O)(N2CC2)N2CC2)c1	.	2.1µM*	-3	?	6.5µM*	?
Cc1sc2ncnc(SCC(=O)Nc3ccc(S(=O)(=O)N4CCOCC4)cc3)c2c1C	-1%	23µM*	-4	13%	29µM*	5%
COc1cccc(NC(=O)C(=O)NCCCn2ccnc2)c1	?	4%	-1	-2%	0%	0%
C#C[C@]1(O)CC[C@H]2[C@@H]3[C@H](O)C[C@H]4C[C@@H](O)CC[C@]4(C)[C@H]3CC[C@@]21C	.	-23%	12	.	?	.
CC1CCOC(=O)C=CC=CC(=O)OC2CC3OC4C5OC5(C)C(O)CC4(COC(=O)C1O)C2(C)C31CO1 (configuration not stated)	.	0.15µM*	-104*	0.23µM*	0.15µM*	?
